The full list was thinned out, with hits kept by preference.
ST2 IL33 inh = inhibitors of human ST2 (IL1RL1) binding to IL-33; AID 1259354; 78,000 compounds, 2.3% hits; inhibition, % for hits at 17 µM; Q01638; AlphaLISA ST2-Fc/biotin-IL-33 interaction, 1 h; in the data active = inhibition above about 30%
Target sequence (Q01638 whole entry, looked up): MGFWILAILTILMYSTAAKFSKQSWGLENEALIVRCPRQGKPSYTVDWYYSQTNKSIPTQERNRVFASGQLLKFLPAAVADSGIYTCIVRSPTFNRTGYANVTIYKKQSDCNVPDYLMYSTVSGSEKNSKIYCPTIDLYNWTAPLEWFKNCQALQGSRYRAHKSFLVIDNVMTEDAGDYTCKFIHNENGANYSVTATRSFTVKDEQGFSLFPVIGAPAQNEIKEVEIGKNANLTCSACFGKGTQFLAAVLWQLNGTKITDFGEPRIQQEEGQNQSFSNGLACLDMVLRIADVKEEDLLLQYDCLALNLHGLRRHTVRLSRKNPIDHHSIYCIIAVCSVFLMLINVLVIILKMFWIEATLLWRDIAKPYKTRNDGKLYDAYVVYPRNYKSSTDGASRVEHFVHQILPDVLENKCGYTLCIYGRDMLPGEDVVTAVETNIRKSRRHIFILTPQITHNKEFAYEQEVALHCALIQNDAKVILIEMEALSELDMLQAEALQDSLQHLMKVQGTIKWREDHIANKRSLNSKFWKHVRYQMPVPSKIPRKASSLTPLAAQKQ
Numbers stand for hits; - = inactive.

SMILES	ST2 IL33 inh
COc1ccc(-c2nc(C#N)c(N3CCOCC3)o2)cc1	-
Cc1ccc(-n2c(=O)n(Cc3ccccc3)c3c(C(N)=O)nc(-c4ccc(F)cc4)nc32)cc1C	-
Cc1cccc(-n2ncc3c(Nc4ccc(F)c(Cl)c4)ncnc32)c1	-
CCCOc1cccc(C(=O)Nc2ccc(C)cc2[N+](=O)[O-])c1	32.0%
O=C(c1ccc(Cl)cc1)N1CCC(C(=O)N2CCC(Cc3ccccc3)CC2)CC1	-
Cc1ccc2sc(-c3ccc(NC(=O)c4ccco4)cc3)nc2c1	-
Cc1cccnc1N1CCN(C(=O)c2cc(CC(C)C)nc(N)n2)CC1	-
CCC(Cn1ccnc1)NC(=O)c1ccc2c(c1)nnn2C (configuration not stated)	-
CC(NC(=O)c1cn(C)c(=O)c2c1c1ccccc1n2C)c1ccc2c(c1)OCCO2 (configuration not stated)	-
CCN(Cc1noc(CC(C)C)n1)C(=O)c1cnn2cc(C)cnc12	-
CCN(CC)S(=O)(=O)c1ccc(-c2csc(=Nc3ccc(F)cc3)n2CCCO)cc1	43%
CSC1=N/C(=C\c2ccccc2OCc2ccccc2)C(=O)S1	64.0%
Cc1cccc2oc(-c3cccc(N=Cc4cccc([N+](=O)[O-])c4O)c3)nc12	-
CC(=O)N1CCc2cc(Br)cc(S(=O)(=O)CC(=O)NC3CCCC3)c21	-
CCCCNC(=O)C1CCC(Cn2c(=O)c3sccc3n(CC(=O)NCCC)c2=O)CC1 (configuration not stated)	-
O=C1CC(NCc2ccccn2)CN1CCCc1ccccc1 (configuration not stated)	53%
COC(=O)c1cccc(NC(=S)N[C@H]2CO[C@H]3[C@@H]2OC[C@H]3OCc2ccccc2)c1	-
O=C(NCCn1ccc2ccccc21)c1cn(CCc2ccccc2)nn1	-
COc1ccc(C=NS(=O)(=O)c2ccccc2)c(OC)c1	-
O=C1CCC(C(=O)N2CCCCCCC2)CN1CCc1ccccc1 (configuration not stated)	-
O=C(c1cn(CCC2CCCCC2)nn1)N1CCCCC1c1nccs1 (configuration not stated)	-
CCN1CCN(Cc2ccc(N(CC)CC)cc2)CC1	58%
O=C(Cc1c(C(=O)O)[nH]c2ccc(Cl)cc12)NCc1ccc(F)cc1	-
O=S(=O)(c1ccc(Br)cc1)N1CCN(Cc2ccccc2)CC1	-
Cc1sc2nc3c(C(=O)N4CCN(c5cccc(Cl)c5)CC4)cccn3c(=O)c2c1C	-
SMILES	ST2 IL33 inh
CCOC(=O)c1c(NC(=O)c2ccc(Cl)s2)sc2c1CCN(C)C2	-
CCN(CCNC(=O)C1C2C=CC3(CN(Cc4ccccc4Cl)C(=O)C13)O2)c1ccccc1 (configuration not stated)	-
COc1ccc(C(C)=O)cc1CSc1nc(C)cc(=O)[nH]1	-
COc1ccccc1/C=C1/C(=O)NN(c2ccc(C)c(Cl)c2)C1=O	-
Cc1ccccc1Cn1nc(C)c(NC(=O)CCCn2nc([N+](=O)[O-])cc2C)c1C	-
O=C(Nc1cccc(-c2nc3ncccc3o2)c1)c1cccnc1	-
COc1ccc(-n2nc3c(c2NC(=O)c2ccc(OC)cc2OC)CSC3)cc1	-
COc1ccc(-c2noc(CN(Cc3ccccn3)CC3CCCO3)n2)c(OC)c1OC (configuration not stated)	-
CN1CCN(c2ncccc2CNC(=O)C2=Cc3ccccc3OC=C2)CC1	-
N#C/C(=C\c1ccco1)c1nc(-c2cc3cc(Br)ccc3oc2=O)cs1	-
Cc1ccccc1N1C(N)=C(C#N)C(c2ccc(F)cc2)C2=C1CCCC2=O (configuration not stated)	-
CS(=O)(=O)c1ccc(N2CCN(c3ccccc3)CC2)c([N+](=O)[O-])c1	-
Cc1ccc(S(=O)(=O)N(c2ccccc2N2CCOCC2)C(F)F)cc1	-
CN(C)C(=NS(=O)(=O)c1ccc(Br)cc1)c1ccccc1	-
NN(Cc1ccccc1)c1ccccc1	37%
O=C(CN1C(=O)/C(=C/c2ccccc2F)Sc2ccccc21)NC1CCCC1	-
CN(C(=O)CC1=CCCCC1)C1CCCN(C2Cc3ccccc3C2)C1 (configuration not stated)	-
CCOC(=O)c1cccc(NC(=O)N[C@H]2CO[C@H]3[C@@H]2OC[C@H]3OC(=O)Nc2ccccc2)c1	-
O=c1[nH]c2ccsc2c(=O)n1-c1cc(F)ccc1F	-
COc1ccc(S(=O)(=O)N2c3cccc4cccc(c34)S2(=O)=O)cc1	-
O=C(C1CCC(=O)N(C2CC2)C1)N1CCC(Cc2ccccc2F)CC1 (configuration not stated)	-
CN(C)c1ccc(-c2nc3cc(NC(=O)Cc4ccccc4)ccc3o2)cc1	-
CCOc1ccc(NC(=O)CN(c2ccccc2F)S(=O)(=O)c2ccccc2)cc1	-
COc1ccc(C2C(C#N)=C(N)Oc3cc(N)ccc32)cc1Br (configuration not stated)	-
Cc1ccccc1C1=N/C(=C\c2ccccc2)C(=O)O1	33%
SMILES	ST2 IL33 inh
C=CCC(CC=C)(NS(=O)(=O)c1ccc(NC(C)=O)cc1)c1ccccc1	-
COc1ccc(CNC(=O)c2ccc3c(c2)NC(=O)C2CCCCN32)cc1 (configuration not stated)	-
Oc1ccccc1-c1nnc2n1N=C(c1ccc(Cl)cc1)CS2	-
Cc1ccc(S(=O)(=O)Nc2ccccc2-c2ccccc2)cc1	-
CCCCN(CC)S(=O)(=O)c1ccc2[nH]c(=O)cc(C(=O)O)c2c1	-
CC(NC(=O)c1ccc(Cl)cc1)c1ccccc1 (configuration not stated)	-
Cc1ccc2nc(C3CCCN(c4nc(C)nc5c4CCNC5)C3)[nH]c2c1 (configuration not stated)	-
CCN(CC)c1ccc(C(Nc2ccccn2)c2ccc3cccnc3c2O)cc1 (configuration not stated)	36%
CN(C)c1ccc(Nc2cccc3nccnc23)cc1	84.0%
CCOc1ccc(S(=O)(=O)N=C2C=C(Nc3ccccc3)C(=O)c3ccccc32)cc1	87%
COc1ccccc1/C=c1\sc2nnc(-c3ccc(C)cc3)n2c1=O	-
Cc1ccc(S(=O)(=O)c2ccc(-c3ccc([N+](=O)[O-])cc3)cc2)cc1	31.0%
FC(F)(F)c1cc(-c2cccs2)nc(N2CCCC2)n1	-
Cc1ccc(-c2nc3cccc(C)n3c2Nc2ccccc2)o1	-
COc1ccc(-c2cc(C(=O)Nc3ccc(S(N)(=O)=O)cc3)c3ccccc3n2)c(OC)c1	-
O=C(c1ccc([N+](=O)[O-])cc1Cl)N(Cc1ccccc1)Cc1ccccc1	38%
CCOc1ccc(C(=O)Nc2ccccc2Cl)cc1Cl	-
COc1cc(/C=C2/C=C(c3ccccc3)OC2=O)cc(OC)c1OC	61.0%
COc1ccc(OC)c(/C=C2/C=C(c3cc(OC)ccc3OC)OC2=O)c1	41%
Cc1nn(C)c(Cl)c1-c1c(-c2ccccc2)ncn1C1CC=CC1	-
C=CCN1C(=Nc2cccnc2)SCC1(O)c1ccccc1 (configuration not stated)	53%
CNC(=O)c1ccc(CN2CCCC(Nc3ccc(F)cc3)C2)o1 (configuration not stated)	36%
O=C(C1c2ccccc2C(=O)N2CCc3ccccc3C12)N1CCN(c2ccccc2)CC1 (configuration not stated)	-
Cc1cc(N2CCC(C)CC2)nc2ccc(NC(=O)c3ccc4c(c3)OCO4)cc12	-
N#CC1=C(N)Oc2c(c(=O)oc3ccccc23)[C@]12C(=O)N(CC(N)=O)c1ccccc12	-
CCOc1ccc(NC2=CC(=NS(=O)(=O)c3ccc(F)cc3)c3ccccc3C2=O)cc1	95%
CCc1ccc(N2C(=O)Nc3ccc(Br)cc3C2(O)C(=O)NC2CC2)cc1 (configuration not stated)	-
Cc1ccc(NC(=O)c2cnc3scc(C)n3c2=O)cc1	-
O=C(NC(Nc1ccc(Cl)cc1)C(Cl)(Cl)Cl)c1cccnc1 (configuration not stated)	-

High-throughput results (PubChem)
